Compounds with a hit are over-represented: about 2.4% of the library has one in this group of screens.
CHT allo act: CHT positive allosteric modulators, primary screen, cell-based, membrane potential dye, choline EC20 | High affinity choline transporter 1 (Homo sapiens), Q9GZV3 | CHT-expressing cells; active compounds read high; LV-AA mutant CHT in HEK293 cells | B-score at 10 µM | 310,000 compounds, 0.49% hits;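 active means initial fluorescence not abnormally high and integrated response B-score, plate-corrected, over 3 SD above library mean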
TMEM16A inh: TMEM16A chloride channel inhibitors, primary screen, cell-based, HTS; HEK293 TMEM16A/YFP iodide influx fluorescence, ionomycin; normalized B-score (activity score, 25-100; higher = stronger inhibition) at 10 µM; 310,000 compounds, 1.2% hits; Anoctamin-1 (Mus musculus), Q8BHY3;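 active means ratio plate-corrected score three or more library SD toward inhibition, starting fluorescence score within five deviations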;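 further: score derived from kinetic fluorescence span divided by baseline fluorescence per well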
Target sequence (Q8BHY3 whole entry, looked up): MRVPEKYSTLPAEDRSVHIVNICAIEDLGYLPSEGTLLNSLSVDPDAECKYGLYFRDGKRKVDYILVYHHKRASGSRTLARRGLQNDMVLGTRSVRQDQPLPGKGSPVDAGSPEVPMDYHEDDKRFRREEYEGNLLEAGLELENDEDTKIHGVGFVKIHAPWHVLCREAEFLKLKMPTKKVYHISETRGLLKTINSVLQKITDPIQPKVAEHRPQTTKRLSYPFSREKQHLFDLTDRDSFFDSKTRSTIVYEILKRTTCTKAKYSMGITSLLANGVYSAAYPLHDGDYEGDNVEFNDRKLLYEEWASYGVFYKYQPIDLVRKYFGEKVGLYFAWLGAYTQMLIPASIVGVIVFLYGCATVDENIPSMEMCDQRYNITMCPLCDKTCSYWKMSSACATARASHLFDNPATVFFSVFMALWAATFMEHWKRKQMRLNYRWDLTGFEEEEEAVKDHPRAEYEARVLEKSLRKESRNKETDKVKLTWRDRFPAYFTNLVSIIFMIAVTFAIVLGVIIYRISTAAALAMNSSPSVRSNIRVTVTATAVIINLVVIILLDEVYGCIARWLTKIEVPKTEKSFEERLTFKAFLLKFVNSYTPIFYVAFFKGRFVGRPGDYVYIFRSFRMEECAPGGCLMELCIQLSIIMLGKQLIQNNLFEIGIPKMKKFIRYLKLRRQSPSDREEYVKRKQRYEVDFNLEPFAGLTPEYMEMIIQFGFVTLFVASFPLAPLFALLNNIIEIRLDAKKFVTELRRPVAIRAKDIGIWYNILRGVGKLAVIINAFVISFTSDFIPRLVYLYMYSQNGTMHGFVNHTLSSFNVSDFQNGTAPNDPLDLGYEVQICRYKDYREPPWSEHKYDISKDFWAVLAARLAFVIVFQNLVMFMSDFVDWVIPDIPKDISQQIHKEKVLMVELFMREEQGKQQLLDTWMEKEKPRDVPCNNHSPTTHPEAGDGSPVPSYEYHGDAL
TMEM16A act: TMEM16A chloride channel activators or potentiators, primary screen, cell-based, HTS. HEK293 TMEM16A/YFP-H148Q/I152L, iodide quench fluorescence; active compounds read low. 340,000 compounds, 0.3% hits. Anoctamin-1 (Mus musculus), Q8BHY3. B-score at 10 µM;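 active means fluorescence-ratio B-score plate-corrected deviation score at least 3 library SD below zero, with starting fluorescence score within 5 deviations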;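 further: channel opened by trigger with iodide after compound preincubation; score built on the fluorescence ratio of max minus min over baseline; more negative score means more quench and so TMEM16A activation or potentiation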
CHT block: inhibitors of human choline transporter CHT; 310,000 compounds, 0.86% hits; High affinity choline transporter 1 (Homo sapiens), Q9GZV3; B-score at 10 µM; CHT-expressing cells, membrane potential dye, choline response; active compounds read low;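 active means B-score over 3 SD under the library average, and starting fluorescence ratio not unusually high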;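 further: choline stimulus applied at its EC90 after an EC20 pre-addition; B-score computed on integrated fluorescence ratio after choline addition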
Large screens that a line does not name were inactive.

CCNC(=S)NNC(=O)C(c1ccccc1)c1ccccc1	none
C[C@@H]1CN([C@H](C)CO)C(=O)c2cccc(NC(=O)NC3CCCCC3)c2O[C@@H]1CN(C)C(=O)Nc1ccc(C(F)(F)F)cc1	none (no result: CHT allo act, TMEM16A inh, CHT block)
Cc1ccc(-n2cc(C(=O)c3cc(Cl)ccc3O)cc(C#N)c2=O)cc1	TMEM16A inh 25
Cc1ccc(-n2[nH]c(C)c(/C=N/NC(=O)c3ccc([N+](=O)[O-])cc3)c2=O)c(C)c1	CHT allo act 7.5 (no result: TMEM16A act)
O=C1C=C(/C=C/C2C=CC=CC2)C[C@@H](c2ccc(Cl)cc2)C1 (stereo not given in full)	TMEM16A act -9.77 (no result: CHT allo act, TMEM16A inh, CHT block)
CC12CCC(O)CC1=CCC1C2CCC2(C)C(c3ccn[nH]3)CCC12 (stereo not given)	none (no result: CHT allo act, TMEM16A inh, CHT block)
COC(=O)[C@@]1(Cc2ccc(F)cc2)[C@H]2c3cc(C(=O)N(C)C)n(CCSCCO)c3C[C@H]2CN1C(=O)c1ccccc1	none (no result: TMEM16A act)
CCC(CC)C(=O)Nc1ccc(C)c(O)c1	TMEM16A act -9.6
CCN(CC)CCn1c(=N)n(CCOc2ccccc2)c2ccccc21	none
CCOC(=O)c1cnn(-c2ccccc2)c1NC(=O)c1ccc(C)cc1	TMEM16A inh 25
NC(=NCCc1c[nH]c2ccccc12)NC(=O)c1ccc(Cl)cc1	TMEM16A inh 100
O=C(Cc1cccc2ccccc12)OCn1nnc2ccccc2c1=O	none
C#CCOCCOCCOCCNc1nc(N2CCN(C(=O)[C@H](CCCCN)n3cc([C@@H](N)C(C)CC)nn3)CC2)nc(N2CCN(C(=O)[C@H](Cc3cc4ccccc4[nH]3)n3cc([C@@H](N)CC(C)C)nn3)CC2)n1 (stereo not given in full)	TMEM16A act -18.4
C#CCOCCOCCOCCNc1nc(N2CCN(C(=O)CCCCCCCCCCNC(=O)Cn3cc(C[C@@H](C)O)nn3)CC2)nc(N2CCN(C(=O)CCCCCCCCCCNC(=O)[C@H](CCCN=C(N)N)n3cc(C[C@@H](C)CC)nn3)CC2)n1	TMEM16A act -26.4
O=C(CCS(=O)(=O)c1ccccc1)Nc1ccccc1F	none
Cc1ccc(NC(=O)NCc2cccnc2)cc1Cl	none
CCOc1ccc(S(=O)(=O)Nc2cnc3ccccc3c2)cc1	TMEM16A inh 25
O=C(CN1CCN(S(=O)(=O)c2ccc(Br)s2)CC1)NC1CCCCC1	none (no result: CHT allo act, TMEM16A inh, CHT block)
COCCCNC(=S)N/N=C/c1ccc(OC)c(Br)c1	none
Cn1c(C(=O)NCCCN2CCOCC2)cc2c(=O)n(C)c3ccccc3c21	none
Nc1ccc(/C=C/C(=O)c2cccs2)cc1	TMEM16A act -5.74
Cc1ccc(NS(=O)(=O)c2cc([N+](=O)[O-])ccc2NNC(=S)Nc2cc(C)ccc2C)c(C)c1	TMEM16A inh 100
COc1ccc(CN2C(=O)c3ccccc3C(/C=N\OCc3ccc(F)cc3)C2=O)cc1 (stereo not given)	TMEM16A inh 25
COc1ccc2c(c1O)C(=O)c1ccccc1C2=O	none (no result: TMEM16A act)
CSc1ccc(CN(C)C(=O)c2cc(S(=O)(=O)NCc3ccccc3)ccc2C)cc1	none
C=CCn1c(=N)n(CC(=O)OCC)c2ccccc21	none
O=C(CSc1ccccc1Cl)N1CCC(c2nc3ccccc3s2)CC1	TMEM16A inh 100
CSc1nc2ccc(NS(=O)(=O)c3c(Cl)cccc3Cl)cc2s1	none
O=C(c1cccnc1)N1CCN(Cc2cccc(Br)c2)CC1	TMEM16A act -5.8
Cc1ccc(S(=O)(=O)C(C#N)c2nc3ccccc3nc2N2CCCC2)cc1 (stereo not given)	none
C=CCOc1ccc(CNn2nnnc2N)cc1	TMEM16A act -14
COc1cc(/C=C2/C(=O)NN(c3ccc(Cl)cc3)C2=O)cc(Br)c1O	TMEM16A act -6.21
O=C(Oc1ccc2c(=O)c(Oc3ccc4ccccc4c3)coc2c1)c1ccco1	TMEM16A act -5.9
C#CCOCCOCCOCCNc1nc(N2CCN(C(=O)CCCCCCCCCCNC(=O)[C@H](CO)n3cc(CCCSC)nn3)CC2)nc(N2CCN(C(=O)CCCCCCCCCCNC(=O)[C@H](CCCN=C(N)N)n3cc(C[C@@H](C)CC)nn3)CC2)n1	TMEM16A inh 25, TMEM16A act -32
OCCNc1nc2ccccc2nc1NCCO	none
CCCCC(=O)NC(c1ccc([N+](=O)[O-])cc1)c1c(O)ccc2ccccc12 (stereo not given)	TMEM16A inh 100
O=C(NC(=S)Nc1ccccc1N1CCCC1)c1ccco1	TMEM16A act -6.9
COc1cc(/C=C2\C(=N)N3N=C(S(=O)(=O)CC(C)C)SC3=NC2=O)ccc1OC(=O)c1ccco1	CHT block -5.43 (no result: TMEM16A act)
CCCCc1ccc(NC(=S)NCc2cccc(OC)c2)cc1	TMEM16A inh 100
CNc1nc2c(N)ncnc2n1[C@H]1O[C@@H](CO)[C@H](O)[C@@H]1O	CHT block -7.59
O=C(OCn1nnc2ccccc2c1=O)c1cccnc1Cl	TMEM16A inh 100
COc1ccc2cc3cc(C(=O)NCc4cccnc4)oc3nc2c1	none
C/C(=N\N1CCN(c2ccc(Cl)cc2)CC1)c1cccc([N+](=O)[O-])c1	TMEM16A inh 25
O=C1CC(C(=O)NCCc2ccccc2)SC(=Nc2ccccc2)N1 (stereo not given)	none
CCOc1cc(N2CCOCC2)c(OCC)cc1NC(=O)c1ccccc1	none
CS(=O)(=O)c1ccc(C(=O)OCc2nnc(-c3ccccc3)o2)cc1[N+](=O)[O-]	TMEM16A act -46 (no result: CHT allo act, TMEM16A inh, CHT block)
OCCCNc1cc(-c2ccccc2)nc2cc(-c3ccc(F)cc3)nn12	none
C#CCOCCOCCOCCNc1nc(N2CCN(C(=O)CCCCCCCCCCNC(=O)[C@H]([C@@H](C)CC)n3cc(CCCCN=C(N)N)nn3)CC2)nc(N2CCN(C(=O)CCCCCCCCCCNC(=O)[C@H](CO)n3cc(CCCCCN)nn3)CC2)n1	TMEM16A inh 100, TMEM16A act -19.9
Cc1cccc(-c2ccc(C=Nc3c(C)n(C)n(-c4ccccc4)c3=O)o2)c1	none
CCOc1ccccc1NC(=O)C(Sc1ccccc1)c1ccccc1 (stereo not given)	TMEM16A inh 100
O=C(N/N=C/c1cccnc1)c1ccc([N+](=O)[O-])cc1	CHT allo act 6.8
CCSc1cc(C)nc2ncnn12	TMEM16A act -19
CCOc1ccc(CN2CCCC(CO)(Cc3ccc(F)cc3)C2)cc1 (stereo not given)	none
Cc1ccc2nc3c(cc(C(=O)NCCCn4ccnc4)n3C)c(=O)n2c1	none
CC(C)(CN1CCC(Cc2ccccc2)CC1)NS(=O)(=O)c1ccccc1	none
COc1cc2c(cc1OC)/C(=C/c1ccc(Br)cc1)C(=O)OC2	none
COc1cccc(CNC(=O)c2cc3ccccn3n2)c1	none
O=C(c1ccc2ccccc2c1)C1CCCN(C(=O)c2noc3c2CCCC3)C1 (stereo not given)	TMEM16A inh 25
O=C(NN=C1CCCCCC1)c1cn(-c2ccccc2)nc1-c1ccccc1	none
C/C(=N\N=C1\NC(=O)C(CC(=O)Nc2ccc(C)c(Cl)c2)S1)C(C)(C)C (stereo not given)	none
COc1ccc(NC(=O)c2cccc(S(=O)(=O)Nc3ccc(Br)cc3)c2)cn1	TMEM16A inh 25
CC1CC(C)CN(c2nc3c(c(=O)n(C)c(=O)n3C)n2CCSc2ncccn2)C1 (stereo not given)	none
CCOc1cccc(C(=O)NC(=S)Nc2ccc(Cl)cc2C(=O)O)c1	none

From PubChem
